# Bioassay records (PubChem)
# In the library only some 22% were active in any assay of this set; here they are far more common.
# CYP2C19 inh: inhibitors of human CYP2C19. CYP2C19 Supersomes, luciferin-H EGE luminescence, 30 min. inhibition, % at 5 µM. P33261. 96,000 compounds, 21% hits;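 active means CYP2C19 inhibition above a set limit at 5 µM in the primary screen, cut at about 50% in these data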;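 further: plate controls were negative control wells for no effect and 2.5 mM tranylcypromine positive control for full effect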
# CYP2C9 inhib: human CYP2C9 inhibition; P11712; CYP2C9 Supersomes, luciferin-H conversion, luminescence; inhibition, % at 5 µM; 96,000 compounds, 20% hits;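 active means blocking of liver enzyme CYP2C9 beyond about 50% at 5 µM, limit read from the data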
# Target sequence (P11712 whole entry, looked up): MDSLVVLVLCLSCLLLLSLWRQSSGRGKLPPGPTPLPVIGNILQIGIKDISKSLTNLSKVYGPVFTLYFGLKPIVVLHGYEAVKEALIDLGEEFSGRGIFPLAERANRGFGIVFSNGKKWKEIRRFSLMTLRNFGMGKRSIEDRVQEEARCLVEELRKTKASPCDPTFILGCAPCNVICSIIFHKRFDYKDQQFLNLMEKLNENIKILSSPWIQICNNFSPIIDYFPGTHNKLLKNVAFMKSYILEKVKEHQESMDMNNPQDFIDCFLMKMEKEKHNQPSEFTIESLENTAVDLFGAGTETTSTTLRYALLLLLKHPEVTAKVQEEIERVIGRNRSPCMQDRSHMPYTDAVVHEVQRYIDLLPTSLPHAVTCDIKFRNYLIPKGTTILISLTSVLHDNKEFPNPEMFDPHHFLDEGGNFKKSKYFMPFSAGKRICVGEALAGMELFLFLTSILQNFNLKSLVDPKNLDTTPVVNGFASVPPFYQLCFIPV
# CYP2C19 activ: increases human CYP2C19 enzyme activity; P33261; recombinant CYP2C19, luciferin-H EGE luminescence; stronger effect = higher value; 0 = fully inhibited enzyme, 1 = untreated enzyme; activation factor at 5 µM; 96,000 tested, under 10 active;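 active means activation factor of at least 2 at 5 µM in the primary screen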;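 further: 0 = wells with 2.5 mM tranylcypromine and 1 = vehicle-only wells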
# E-sel TNF inh: blocks E-selectin expression induced by TNF alpha. inhibition, % at 2 µM. 120,000 compounds, 0.71% hits. HUVEC TNFa-induced E-selectin immunofluorescence, high content;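 active means inhibition above the batch mean plus 3 SD, and confirmed as a hit on visual image review, cut at about 43% in these data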;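 further: 0% = TNF-stimulated DMSO wells and 100% = unstimulated control wells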
# F-actin modifier: alters cytoskeleton assembly in HUVEC cells; 91,000 compounds, 0.18% hits; inhibition, % at 2 µM; HUVEC TNFa F-actin phalloidin imaging, high content;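 active means inhibition above the batch mean plus 3 SD and confirmed as a hit by visual image inspection, cut at about 30% in these data, passing the limit was not always enough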
# CYP2C9 act: activators of human CYP2C9; P11712; recombinant CYP2C9, luciferin-H conversion, luminescence; stronger effect = higher value; factor 1 = untreated enzyme, 0 = blocked; activation factor at 5 µM; 96,000 compounds, 1.4% hits; AID 1024;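 active means activation factor of 2 or more for CYP2C9 at a 5 µM dose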;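 further: 0 = sulfaphenazole-blocked wells and 1 = vehicle-only wells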
# An asterisk follows results filed as active; . = no result shown.
SMILES,CYP2C19 inh,CYP2C9 inhib,CYP2C19 activ,E-sel TNF inh,F-actin modifier,CYP2C9 act
COCc1cc(C)nc(N2CCN(Cc3ccccc3)CC2)c1C#N,95*,14,0.1,5,2,0.9
CCC(=O)Nc1ccnc(-c2cccnc2)n1,65*,22,0.4,4,-33,0.8
CCCOc1ccc(C(=O)N2CCN(c3ccc(NC(=O)CC)cc3Cl)CC2)cc1,96*,86*,0,-17,7,0.1
COc1cc2c(C#N)c(N3CCc4ccccc4C3)nc(N)c2c(N)n1,81*,85*,0.2,-9,-9,0.2
CO/N=C/NC(=O)C1=NOC(CNc2ncc(C(F)(F)F)cc2Cl)C1 (stereo not drawn),75*,6,0.3,.,1,0.9
Cc1cc(C)n(CCOc2ccc(Cl)cc2Cl)n1,97*,-7,0,.,-26,1.1
Cc1ccc(Cc2cnc(NC(=O)CN3CCOCC3)s2)cc1Cl,2,-11,1,.,16,1.1
CCOC(=O)C1CCN(C(=O)CNS(=O)(=O)c2ccc(Br)s2)CC1,6,19,0.9,.,3,0.8
CCn1c(C(=O)NCCCN2CCc3ccccc3C2)cc2sccc21,64*,7,0.4,7,.,0.9
Cc1ccccc1NS(=O)(=O)c1ccc(C)c(C(N)=O)c1,90*,11,0.1,24,9,0.9
CC(=O)c1cc(CC=C(C)C)c(O)c(CC=C(C)C)c1O,84*,71*,0.2,-31,14,0.3
COCCNc1oc(-c2ccc(C)cc2)nc1C#N,86*,86*,0.1,6,-1,0.1
COC(=O)c1c(NC(=O)c2ccco2)sc(C(=O)N2CCCC2)c1C,26,61*,0.7,29,4,0.4
O=C1CC(N(CCc2ccccc2)C(=S)Nc2cc(Cl)ccc2Cl)C(=O)N1c1c(Cl)cccc1Cl (stereo not drawn),8,54*,0.9,-18,-12,0.5
Cc1cc(C(=O)Nc2ccc3c(c2)OCO3)cs1,70*,48,0.3,17,0,0.5
CC(=O)OC(C(=O)NCc1ccco1)c1ccncc1 (stereo not drawn),31,55*,0.7,-2,-14,0.4
CCCC(=O)n1nc(-c2cccnc2)nc1N,0,-14,1,-5,6,1.1
O=[N+]([O-])/C=C/c1cn(Cc2ccc(F)cc2)c2ccccc12,46,13,0.5,9,-4,0.9
CCC(C)(C)NC(=O)CN(C(=O)c1snc(C(N)=O)c1N)c1ccc2c(c1)OCCO2,38,64*,0.6,-28,-37,0.4
COc1cc(NC(=O)c2ccco2)c(OC)cc1NC(=O)CSc1ncc(-c2ccc(F)cc2)[nH]1,-4,0,1,-45,-31,1
O=C(NCCCn1ccnc1)c1sc2cccc(F)c2c1Cl,96*,91*,0,11,11,0.1
CCCCc1ccc(NC(=S)Nc2ccc(Cl)c(S(=O)(=O)N(C)C)c2)cc1,.,.,.,-9,.,.
CCc1c(C)sc(NC(=O)c2cc(-c3ccc(O)cc3)on2)c1C#N,-2,-106,1,-8,4,2.1*
O=C(CSc1nnc(-c2ccco2)o1)NC1CC2CCC1C2 (stereo not drawn),56*,18,0.4,3,.,0.8
CC(C)(C)c1cc(C(=O)O)n[nH]1,-9,0,1.1,3,-20,1
SMILES,CYP2C19 inh,CYP2C9 inhib,CYP2C19 activ,E-sel TNF inh,F-actin modifier,CYP2C9 act
O=C(c1ccccc1)N1CCN(CC2CC=CCC2)CC1 (stereo not drawn),57*,78*,0.4,4,-6,0.2
COc1ccc(NC(C)C(=O)Nc2ccc(C#N)cc2)cc1Cl (stereo not drawn),100*,98*,0,-12,14,0
CCOC(=O)NC1(Nc2ccc(Cl)cn2)Oc2ccccc2O1,17,2,0.8,5,6,1
O=C(CN(C1CCCCC1)S(=O)(=O)c1ccc(F)cc1)Nc1ccc2c(c1)OCO2,.,.,.,8,19,.
COc1ccc(C(=O)NCC2OCCc3ccccc32)c(O)c1 (stereo not drawn),90*,51*,0.1,-5,-12,0.5
CSc1nsc(SCc2ccc(Cl)cc2)n1,82*,13,0.2,23,3,0.9
COc1ccc(CNC(=O)C2COc3ccccc3O2)cc1 (stereo not drawn),.,.,.,-11,31,.
O=C(O)CCCc1nc2ccccc2s1,55*,4,0.4,-12,.,1
COCCNC(=O)Cn1nc(C(F)(F)F)cc1C,-1,6,1,.,12,0.9
COC(=O)C1=C(CN2CCCc3ccccc32)NC(=O)NC1c1ccc(F)cc1 (stereo not drawn),72*,42,0.3,-25,.,0.6
Cc1cc(C(F)F)n2ncc(C(=O)NCCc3ccc(Cl)cc3)c2n1,85*,39,0.2,-4,15,0.6
CC(=O)N(C)c1ccc(OCC(O)CN(Cc2ccco2)S(=O)(=O)c2ccc(C)cc2)cc1 (stereo not drawn),5,80*,1,-15,6,0.2
O=S(=O)(NCc1ccncc1)c1ccc(Br)s1,98*,51*,0,-31,.,0.5
COc1ccc(Cl)cc1NS(=O)(=O)c1ccc(S(=O)(=O)N2CCCC2)cc1,35,32,0.7,-29,.,0.7
O=C(O)C1CCCCC1C(=O)Nc1ccccc1Cl (stereo not drawn),64*,46,0.4,-67,-26,0.5
CCOC(=O)c1c(C)[nH]c(C(=O)OCC(=O)N2CCN(S(=O)(=O)c3ccccc3)CC2)c1C,0,-3,1,3,-3,1
O=C(O)c1ccc(COc2ccccc2Cl)cc1,25,19,0.8,1,9,0.8
Cc1ccc(N(CC(=O)Nc2cc(Cl)ccc2Oc2ccccc2)S(C)(=O)=O)cc1C,99*,98*,0,30,-11,0
COC(=O)c1ccc(CN2C(=O)NC3(CCCc4ccccc43)C2=O)o1 (stereo not drawn),41,3,0.6,.,22,1
O=C(NCCN1CCN(C(=O)C(c2ccccc2)c2ccccc2)CC1)C(=O)Nc1ccccc1,0,3,1,-2,-1,1
O=C(O)c1cc(-c2ccccc2)n[nH]1,.,.,.,4,20,.
Cc1n[nH]c(C)c1S(=O)(=O)N1CCCC(C(=O)NCc2ccccc2Cl)C1 (stereo not drawn),.,.,.,0,.,.
O=C(Nc1ccncc1)c1cn(-c2ccccc2)nc1-c1cccs1,94*,93*,0.1,-2,.,0.1
COC(=O)c1c(NC(=O)c2cnccn2)sc2c1CCC2,15,22,0.8,-11,1,0.8
O=C(Nc1ccc2nsnc2c1)c1ccc2c(c1)OCO2,1,4,1,100*,12,1
CCN1CCCC1CNC(=O)C(=O)Nc1cccc(OC)c1 (stereo not drawn),.,.,.,-9,.,.
O=C(c1ccccc1F)N1CCN(c2ncccn2)CC1,36,31,0.6,42,1,0.7
N#Cc1ccc2ccn(CC(=O)NC3CCCCCC3)c2c1,58*,27,0.4,2,-7,0.7
CCc1ccc(-c2cc(C(=O)NN3CCOCC3)c3ccccc3n2)cc1,10,54*,0.9,4,-8,0.5
